High-throughput results as filed in PubChem BioAssay.
FAS TE block = inhibitors of human fatty acid synthase thioesterase domain | 0.67% of 360,000 active | P49327 | inhibition, % at 15 µM | recombinant FAS-TE, OMFH fluorogenic substrate, fluorescence endpoint;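 active means compounds whose normalised, plate-corrected inhibition of enzyme fluorescence in the single-dose primary screen is 50% or more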
ADAM10 inh = inhibitors of human ADAM10; O14672; recombinant ADAM10, EDANS/DABCYL FRET peptide cleavage, 3 h; inhibition, % at 7 µM; 0.62% of 370,000 active;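 active means inhibition above a per-campaign cutoff equal to the mean of compounds falling between control-based bounds plus 3 SD, cut at about 20% in these data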
ADAM17 inh = inhibits human ADAM17; AID 720648; inhibition, % at 6.95 µM; recombinant ADAM17, EDANS/DABCYL FRET peptide cleavage; 0.83% of 370,000 active;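 active means inhibition above the mean of compounds lying between control limits plus 3 SD, set per campaign, cut at about 8.5% in these data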
HGIII-sPLA2 inh = Blocks human group III sPLA2 activity; Q9NZ20; QFRET BODIPY PC-A2 liposome hydrolysis, fluorescence; inhibition, % at 12.2 µM; 0.56% of 370,000 active;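 active means inhibition above mean plus 3 SD of compounds lying within the high and low control bounds, cut at about 19% in these data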
Target sequence (Q9NZ20 whole entry, looked up): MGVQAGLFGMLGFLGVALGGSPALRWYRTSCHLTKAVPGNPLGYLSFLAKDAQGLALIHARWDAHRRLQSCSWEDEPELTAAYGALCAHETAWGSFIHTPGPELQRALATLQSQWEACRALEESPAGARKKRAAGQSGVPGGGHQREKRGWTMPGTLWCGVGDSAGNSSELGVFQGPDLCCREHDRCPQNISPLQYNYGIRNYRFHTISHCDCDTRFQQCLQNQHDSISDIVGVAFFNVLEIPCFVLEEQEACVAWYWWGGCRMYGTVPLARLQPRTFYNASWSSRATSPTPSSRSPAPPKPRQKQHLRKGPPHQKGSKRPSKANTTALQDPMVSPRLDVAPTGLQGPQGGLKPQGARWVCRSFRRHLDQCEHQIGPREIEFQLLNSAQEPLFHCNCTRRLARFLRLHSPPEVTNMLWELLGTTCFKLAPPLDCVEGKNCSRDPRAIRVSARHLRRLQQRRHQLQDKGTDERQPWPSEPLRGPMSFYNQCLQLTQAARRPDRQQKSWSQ
GRIN3A LBD mod = modulates the human NR3A ligand-binding domain; Tm shift relative to glycine control, % at 25 µM; 2.5% of 340,000 active; NR3A LBD differential scanning fluorimetry, Tm shift; 0% = protein alone, 100% = glycine-bound protein;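 active means melting temperature shift of at least 10% of the positive control shift, at one fixed dose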
ADAM10 confirm = human ADAM10 inhibition, confirmation. inhibition, % at 6.95 µM. AID 743208. shares compounds with ADAM10 inh. ADAM10 QFRET peptide cleavage, EDANS fluorescence. 1% of 2,100 active;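 active means inhibition above about 20% chosen separately for each screening run, limit read from the data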
ADAM17 ctr = inhibits human ADAM17 in ADAM10 exosite counter-screen; shares compounds with ADAM10 inh; ADAM17 QFRET peptide cleavage, EDANS fluorescence; inhibition, % at 6.95 µM; 0.5% of 2,100 active;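 active means mean triplicate inhibition above the solvent-only control wells' mean plus 3 SD, cut at about 12% in these data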
ADAM10 ctr = counter-screen for ADAM17 exosite inhibitors: inhibitors of human ADAM10. recombinant ADAM10, EDANS/DABCYL FRET peptide cleavage, 3 h. inhibition, % at 6.95 µM. 47% of 2,900 active. shares compounds with ADAM17 inh;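 active means mean inhibition over the triplicate runs exceeds the activity threshold set in the earlier primary screen, cut at about 20% in these data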
ADAM17 confirm = human ADAM17 inhibition, confirmation; AID 743257; shares compounds with ADAM17 inh; recombinant ADAM17, EDANS/DABCYL QFRET peptide cleavage; inhibition, % at 6.95 µM; 65% of 2,900 active;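 active means mean inhibition across replicates above the hit cutoff set in the primary screen, cut at about 8.5% in these data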
A number is an active result; - = inactive; . = no result shown. A selection: hits, their analogues and other compounds. The true share with any hit is near 4.3%.

SMILES | FAS TE block | ADAM10 inh | ADAM17 inh | HGIII-sPLA2 inh | GRIN3A LBD mod | ADAM10 confirm | ADAM17 ctr | ADAM10 ctr | ADAM17 confirm
COc1ccc2c(c1)c1ncn(CCc3ccccc3)c(=O)c1n2C | - | - | - | - | - | . | . | . | .
CCN(CC)C(=O)CC[C@H]1CC[C@]2(CCCN(Cc3ccccc3)C2)O1 | . | - | - | - | . | . | . | . | .
Cc1ccc(NC(=O)c2cc3c(s2)CCCC3)cc1S(=O)(=O)Nc1ccccc1Cl | - | 24.5 | 15.9 | - | 17.6 | 52.0 | 14.6 | 22.4 | 15.4
COc1cc(/C=C2\SC(=S)N(Nc3ncc(C(F)(F)F)cc3Cl)C2=O)ccc1O | - | 34.4 | 12.1 | - | 14.1 | - | - | 34.6 | 18.7
Cc1oc(-c2ccccc2)cc1C(=O)Nc1cccc(/C=C\C(=O)O)c1 | - | - | - | - | - | . | . | . | .
Cc1ccc(Cl)cc1NC(=S)NCCCSC1CCCCC1 | - | 22 | - | - | - | - | - | . | .
CCOC(=O)C1CCCN(C(=O)c2cccc(S(=O)(=O)N(Cc3ccccc3)c3ccccc3OC)c2)C1 (configuration not stated) | - | 30.1 | 14.4 | - | - | - | - | 24.5 | 12.0
COc1ccc(C(=O)CC(Nc2ccc([N+](=O)[O-])cc2)c2ccc(Cl)cc2)cc1 (configuration not stated) | - | 22.0 | 12.7 | - | 11.0 | - | - | 38.3 | 17.7
COc1ccc(CN2CCC(CNC(=O)NC3CCC(C)CC3)CC2)cc1 (configuration not stated) | . | - | - | - | . | . | . | . | .
CC(C)(C)CSc1nnc(-c2cccnc2)n1Cc1ccccc1 | . | - | - | - | . | . | . | . | .
CCCCCCNC(=O)O[C@H]1Cn2c(=O)n(CCCCCC)c(=O)n2[C@@H]2CN(S(=O)(=O)c3ccc(C)cc3)C[C@]12O | - | 20.4 | 11.2 | - | . | - | - | 39.9 | 21.6
COc1ccccc1NC(=O)CN1CCN(CC(=O)Nc2ccc(Cl)c(C(F)(F)F)c2)CC1 | - | - | - | - | - | . | . | . | .
O=C(NC(c1ccccc1)c1c(O)ccc2ccccc12)c1ccccc1Cl (configuration not stated) | - | 21 | 10 | - | 11 | - | - | - | 8.7
C=CCC[C@@H](Cc1ccc(F)cc1)C(=O)OC[C@@H](NC(=O)[C@@H](CC=C)CC(=O)N(CCO)Cc1ccccc1)c1ccccc1 | - | 46.6 | 26.2 | - | - | - | - | 44.1 | 22.4
CCn1c(O)c(N=NC(=O)c2cccs2)c2ccccc21 | - | - | - | - | - | . | . | . | .
C[C@@H](OC(=O)c1[nH]cnc1C(=O)NCc1ccc(CNC(=O)OC(C)(C)C)cc1)c1ccccc1 | - | 40 | 25 | - | - | - | - | 22 | 12
COc1ccc(C2C(C(=O)Nc3ccc(F)cc3)CCC(=O)N2c2ccc(OC)cc2)cc1 (configuration not stated) | . | - | - | - | . | . | . | . | .
COc1ccc(NC(=O)Nc2ccc3c(c2)C(=O)N([C@H](C)CO)C[C@H](C)[C@@H](CN(C)S(=O)(=O)c2cccs2)O3)cc1 | - | 21 | 16 | - | - | - | - | - | 10
O=C(NCc1cccs1)c1ccc([N+](=O)[O-])cc1 | - | 24 | - | - | - | - | - | . | .
CCCCC(=O)NC(c1ccc([N+](=O)[O-])cc1)c1c(O)ccc2ccccc12 (configuration not stated) | - | 28 | 11 | - | - | - | - | 36 | 19
C[C@H]1CN([C@@H](C)CO)C(=O)c2cccc(NC(=O)Nc3ccc(C(F)(F)F)cc3)c2O[C@@H]1CN(C)S(=O)(=O)c1ccccc1 | - | 40.0 | 20.9 | - | 13.2 | - | - | . | .
CCCCCCCCN1C(=O)[C@H](CC(=O)NCc2ccc(OC)c(OC)c2)C[C@@]2(C(=O)OC)CC(C)(C)CC=C12 | . | 23.8 | 8.7 | - | . | - | - | 32.1 | 15.1
